The values that follow come from PubChem BioAssay (NCI).

This is part of a sample that, as a whole, favours compounds with a hit. Of some 83,000 tested, about 20% had one in any assay.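 Results are percent growth after 48 hours of single-concentration exposure. 100 means growth as in untreated cells, lower positive values show inhibition; negative values down to -100 show cell death.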 A number with no mark means an inactive call. The source made the active and inactive calls. How the source made its calls: active means growth percent below 10; inactive means the rest.

The test system of the experiment is NCI-H460 lung. The experiment can be described thus: NCI-60 one-dose screen, 48 h (100 = growth as untreated, 0 = no growth, -100 = all killed). The conditions noted are these: 10 µM unless noted.
`NC(=O)n1c(=O)n(-c2cccc(C(F)(F)F)c2)c(=O)c2cc(-c3ccc(F)cc3F)ccc21`: the growth was 4.55% (active).

Turning to `O=C1CSC(c2cn(-c3ccccc3)nc2-c2ccc(Cl)cc2)N1c1ccccc1` (stereo not drawn), the growth was 111%.

As for `COc1ccc(/C=N/NC(=O)CSc2nc(-c3cnccn3)cc(-c3cccs3)c2C#N)cc1`, the growth is 37.4%.

`C#Cc1cc(OC)c(C(=O)Nc2ccc(F)cc2C(=O)Nc2cccc(S(=O)(=O)C(F)(F)F)c2)cn1`: the growth was 26.6%.

As for `CN1c2ccccc2Sc2cc(/C=N/Nc3ccnc4cc(Cl)ccc34)ccc21`, the growth is 104%.

`O=C(/C=C/c1cccc(F)c1)c1cccc(OCCCOc2cccc(C(=O)/C=C/c3cccc(F)c3)c2)c1`: the growth was 96.1%.

`CN1CCN(Cc2ccc(NC(=O)c3cncc(C#Cc4cnc(N)nc4)c3)cc2C(F)(F)F)CC1`: the growth is 12.9%.

Consider `O=C(CSc1nc2ccccc2c(=O)n1-c1ccc(Cl)c(Cl)c1)Nc1ccc(S(=O)(=O)Nc2ccc(Cl)nn2)cc1`, for which the growth is 99.4%.

For `Cc1[nH]c(C(=O)Nc2ccc(C(N)=O)cc2N2CCOC(C)C2)c(Cl)c1Cl` (stereo not drawn), the growth is 102%.

As to `N#Cc1nc(-c2ccccc2)oc1N1CCC(C2(C(F)(F)F)N=N2)CC1`, the growth is 102%.

On to `C/C(=C(\c1ccc(O)cc1)c1ccc(OCCN2CCCCCC2)cc1)c1ccc(Cl)cc1`, for which the growth was -55.9% (active).

With `COc1ccc(C(=O)c2c(N)c(C#N)cn2-c2ccc(Cl)cc2Cl)cc1`, the growth was 100%.

Consider `C#C[C@]1(O)CC[C@H]2[C@@H]3CC=C4c5sc(Nc6cccc(F)c6)nc5CC[C@]4(C)[C@H]3CC[C@@]21C`, for which the growth is 24.3%.
